From PubChem BioAssay
NTR1 ag: NTR1 (human) agonism; activation, % at 20 µM; AID 493036; hit rate 0.17% among 330,000; P30989; NTR1-U2OS beta-arrestin-GFP spot imaging, agonist mode;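 active means activation at or above 40% of the spot to cytoplasm intensity ratio, with at least 20 cells analyzed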;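 further: 0% = DMSO without peptide and 100% = 100 nM NTR1 peptide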
Target sequence (P30989 whole entry, looked up): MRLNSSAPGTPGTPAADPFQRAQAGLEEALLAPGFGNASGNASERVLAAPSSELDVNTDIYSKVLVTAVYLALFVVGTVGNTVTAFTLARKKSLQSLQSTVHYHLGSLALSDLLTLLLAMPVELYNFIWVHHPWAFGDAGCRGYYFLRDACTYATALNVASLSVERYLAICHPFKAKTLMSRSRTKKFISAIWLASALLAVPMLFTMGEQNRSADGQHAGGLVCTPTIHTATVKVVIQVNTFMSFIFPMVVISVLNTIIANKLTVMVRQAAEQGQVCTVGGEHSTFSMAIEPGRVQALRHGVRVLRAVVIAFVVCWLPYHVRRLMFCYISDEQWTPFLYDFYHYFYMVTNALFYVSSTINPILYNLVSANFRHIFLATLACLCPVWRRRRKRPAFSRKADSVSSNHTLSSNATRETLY
TMEM16A act: activates or potentiates the mouse TMEM16A chloride channel | Q8BHY3 | HEK293 TMEM16A/YFP-H148Q/I152L, iodide quench fluorescence; stronger effect = lower value | B-score at 10 µM | hit rate 0.3% among 340,000;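 active means fluorescence-ratio B-score plate-corrected deviation score at least 3 library SD below zero, with starting fluorescence score within 5 deviations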;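 further: channel opened by trigger with iodide after compound preincubation; score built on the fluorescence ratio of max minus min over baseline; more negative score means more quench and so TMEM16A activation or potentiation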
MEKK2mut PB1 HTS: signal of MEK5 binding to mutant human MEKK2 PB1 domain; bead flow cytometry, Alexa488-MEK5 binding to MEKK2 mutant; percent response, % at 10 µM; hit rate 0.35% among 290,000; in the data active means percent response above about 24%, passing the limit was not always enough
MEKK3 PB1 HTS: modulators (inhibitors or enhancers) of MEK5 binding to human MEKK3 PB1 domain | AID 1529 | hit rate 1.4% among 290,000 | bead-based flow cytometry, Alexa488-MEK5 binding to MEKK3; actives lie on both sides; 0 = blocked by unlabeled MEK5, 100 = vehicle | binding response (% of control), % at 10 µM;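 active means binding response more than 3 SD above or below the average of its plate-row segment, actives on both sides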;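 further: Alexa488 bead fluorescence after subtracting the streptavidin-only scavenger bead signal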
MEKK2 WT-MEK5: raises or lowers MEK5 binding to wildtype human MEKK2 PB1 domain. bead flow cytometry, Alexa488-MEK5 binding to MEKK2 WT; actives lie on both sides. binding response (% of control), % at 10 µM. hit rate 1.1% among 290,000. AID 1531; in the data active means binding response below about 67% or above about 130%
TMEM16A inh: blocks the mouse calcium-activated chloride channel TMEM16A; AID 588511; normalized B-score (activity score, 25-100; higher = stronger inhibition) at 10 µM; Q8BHY3; HEK293 TMEM16A/YFP iodide influx fluorescence, ionomycin; hit rate 1.2% among 310,000;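 active means ratio plate-corrected score three or more library SD toward inhibition, starting fluorescence score within five deviations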;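 further: score derived from kinetic fluorescence span divided by baseline fluorescence per well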
TMEM16A reconf: TMEM16A (mouse) chloride channel inhibition, re-confirmation; shares compounds with TMEM16A inh; HEK293 TMEM16A/YFP-H148Q, iodide quench fluorescence; ionomycin added to raise cell calcium; inhibition, % at 10 µM; hit rate 39% among 2,300; AID 652189;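 active means mean duplicate percent inhibition, scaled so buffer wells are 0 and the reference blocker 100, over three buffer SD above buffer mean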
TMEM16A Ca cntr: calcium mobilization counter-screen hit for TMEM16A inhibitor series. shares compounds with TMEM16A inh. TMEM16A/YFP HEK293, Fluo4 calcium mobilization. calcium response (% of ionomycin), % at 10 µM. hit rate 2% among 2,300. AID 652231;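 active means duplicate-averaged calcium signal over 20% of the ionomycin maximum, relative to buffer baseline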;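 further: each well's signal is peak minus trough fluorescence divided by its pre-addition baseline; 0% = buffer wells and 100% = ionomycin wells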
YFP-HEK293 quench: counter-screen for TMEM16A inhibitors: effect in parental YFP-HEK293 cells; shares compounds with TMEM16A inh; iodide YFP quench, ionomycin; YFP ratio F(max-min)/F0 at 10 µM; 2,300 tested, under 10 active;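 active means yellow fluorescent protein signal ratio exceeding the buffer control mean by over 5 SD of those controls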;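 further: ratio is mean of duplicate wells from kinetic YFP trace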
ClC-1 inh: selectivity of TMEM16A inhibitors: inhibition of rat ClC-1 chloride channel | shares compounds with TMEM16A inh | CHO ClC-1-YFP, iodide influx fluorescence quench; iodide control reads 0, buffer control 100 | ratio percent, % at 10 µM | 2,300 tested, under 10 active | AID 652236;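 active means duplicate-mean ratio percent above the mean of iodide-only control wells, which defines zero, plus 5 of their SD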;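 further: higher percent means stronger block of ClC-1 iodide influx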
* = called active by the depositor. A selection: hits, their analogues and other compounds. The true share with any hit is near 3.4%.

Screening O=C(Cc1csc(-c2cccc(Cl)c2)n1)Nc1cccc(S(=O)(=O)NC2=NCCC2)c1 returned NTR1 ag 0.6, TMEM16A act inactive and TMEM16A inh inactive.
For O=c1c2cc(Br)ccc2nc(-c2cccc(C(F)(F)F)c2)n1O the results were NTR1 ag 1.2, TMEM16A act inactive, MEKK2mut PB1 HTS -2.0, MEKK3 PB1 HTS 91.0, MEKK2 WT-MEK5 97.0, TMEM16A inh 100*, TMEM16A reconf 59.5%*, TMEM16A Ca cntr 107.5%*, YFP-HEK293 quench -1.08 and ClC-1 inh -43.0.
`O=S(=O)(NC1CC(NS(=O)(=O)OCC(Cl)(Cl)Cl)C2CCCCC12)OCC(Cl)(Cl)Cl` (stereo unspecified) gave NTR1 ag 10.2, TMEM16A act inactive, MEKK2mut PB1 HTS -3.0, MEKK3 PB1 HTS 104.0, MEKK2 WT-MEK5 93.0, TMEM16A inh 25*, TMEM16A reconf inactive, TMEM16A Ca cntr inactive, YFP-HEK293 quench -1.26 and ClC-1 inh -12.5.
Screening COc1ccccc1N1CCN(c2ncnc3c2oc2ccccc23)CC1 returned NTR1 ag 23.3, TMEM16A act inactive, MEKK2mut PB1 HTS 6.0, MEKK3 PB1 HTS 104.0, MEKK2 WT-MEK5 104.0, TMEM16A inh 100*, TMEM16A reconf inactive, TMEM16A Ca cntr inactive, YFP-HEK293 quench -1.01 and ClC-1 inh -8.0.
For N#CC1=C2SCC(O)(c3ccccc3)N2C(=O)CC1c1ccccc1 (stereo unspecified) the results were NTR1 ag 2.9, TMEM16A act inactive, MEKK2mut PB1 HTS -2.0, MEKK3 PB1 HTS 97.0, MEKK2 WT-MEK5 92.0, TMEM16A inh 100*, TMEM16A reconf 16.5%*, TMEM16A Ca cntr inactive, YFP-HEK293 quench -0.955 and ClC-1 inh -16.0.
O=C(NCC1CCCO1)c1cccc(S(=O)(=O)N2CCOCC2)c1 (stereo unspecified) was read as NTR1 ag 3.7, TMEM16A act inactive, MEKK2mut PB1 HTS 3.0, MEKK3 PB1 HTS 102.0, MEKK2 WT-MEK5 103.0 and TMEM16A inh inactive.
For CCn1nc(C(C)C)cc1C(=O)N1CCCC(CO)(Cc2ccc(F)cc2F)C1 (stereo unspecified) the results were NTR1 ag 0.3, TMEM16A act inactive, MEKK2mut PB1 HTS -5.0, MEKK3 PB1 HTS 98.0, MEKK2 WT-MEK5 95.0 and TMEM16A inh inactive.
Screening O=C(Nc1ccc(F)cc1)N1CCc2ccccc2C1 returned NTR1 ag -1.3, TMEM16A act inactive, MEKK2mut PB1 HTS -8.0, MEKK3 PB1 HTS 88.0, MEKK2 WT-MEK5 94.0 and TMEM16A inh inactive.
`COc1cc2c(cc1NC(=O)c1cc(-c3ccncc3)nc3ccc(C)cc13)oc1ccccc12` gave NTR1 ag 6.0, TMEM16A act inactive, MEKK2mut PB1 HTS 9.0, MEKK3 PB1 HTS 102.0, MEKK2 WT-MEK5 98.0, TMEM16A inh 25*, TMEM16A reconf inactive, TMEM16A Ca cntr inactive, YFP-HEK293 quench -1.18 and ClC-1 inh -5.5.
For O=C(Nc1ccc(-c2nc3ccccc3o2)cc1)c1ccc2c(c1)OCO2 the results were NTR1 ag 8.2, TMEM16A act inactive, MEKK2mut PB1 HTS -1.0, MEKK3 PB1 HTS 89.0, MEKK2 WT-MEK5 87.0 and TMEM16A inh inactive.
For CCC(C)Nc1nc(-c2cccc(OC)c2O)nc2ccccc12 (stereo unspecified) the results were NTR1 ag 19.4, TMEM16A act inactive, MEKK2mut PB1 HTS -2.0, MEKK3 PB1 HTS 102.0, MEKK2 WT-MEK5 102.0, TMEM16A inh 100*, TMEM16A reconf 28.5%*, TMEM16A Ca cntr inactive, YFP-HEK293 quench -1.05 and ClC-1 inh -9.0.
For COC(=O)C1=C(C)NC(=O)CC1c1cc2c(cc1Br)OCO2 (stereo unspecified) the results were NTR1 ag 0.7, TMEM16A act inactive, MEKK2mut PB1 HTS 1.0, MEKK3 PB1 HTS 103.0, MEKK2 WT-MEK5 104.0 and TMEM16A inh inactive.
Screening CCOC(=O)c1cc2ccccc2n1CCN(CC)CC returned NTR1 ag -1.6, TMEM16A act inactive, MEKK2mut PB1 HTS 3.0, MEKK3 PB1 HTS 100.0, MEKK2 WT-MEK5 108.0, TMEM16A inh 25*, TMEM16A reconf inactive, TMEM16A Ca cntr inactive, YFP-HEK293 quench -1.19 and ClC-1 inh -7.0.
`O=C(Nc1ccc2c(c1)OCCO2)C1CCC1` gave NTR1 ag 3.7, TMEM16A act inactive, MEKK2mut PB1 HTS 3.0, MEKK3 PB1 HTS 97.0, MEKK2 WT-MEK5 102.0, TMEM16A inh 100*, TMEM16A reconf inactive, TMEM16A Ca cntr inactive, YFP-HEK293 quench -0.991 and ClC-1 inh 4.0.
For CCCCn1c(N)c(N(CC(C)C)C(=O)CSCc2c(C)noc2C)c(=O)[nH]c1=O the results were NTR1 ag -0.3, TMEM16A act inactive and TMEM16A inh inactive.
`COc1cc(CN2CCC(n3nccc3NC(=O)CCCc3ccccc3)CC2)ccc1F` gave NTR1 ag 1.2, TMEM16A act inactive, MEKK2mut PB1 HTS -2.0, MEKK3 PB1 HTS 96.0, MEKK2 WT-MEK5 108.0, TMEM16A inh 25*, TMEM16A reconf 16.5%*, TMEM16A Ca cntr inactive, YFP-HEK293 quench -0.886 and ClC-1 inh -5.5.
`CCOC(=O)Cc1csc(NC(=O)CCC(=O)O)n1` gave NTR1 ag 0.4, TMEM16A act inactive, MEKK2mut PB1 HTS 0.0, MEKK3 PB1 HTS 93.0, MEKK2 WT-MEK5 101.0 and TMEM16A inh inactive.
For CC1CN(S(=O)(=O)c2ccccc2)CN1C(=O)N1CCOCC1 (stereo unspecified) the results were NTR1 ag 0.3, TMEM16A act inactive, MEKK2mut PB1 HTS -5.0, MEKK3 PB1 HTS 95.0, MEKK2 WT-MEK5 93.0 and TMEM16A inh inactive.
For CCc1ccc(OCC(=O)O/N=C(\N)c2ccncc2)cc1 the results were NTR1 ag 2.5, TMEM16A act inactive, MEKK2mut PB1 HTS 0.0, MEKK3 PB1 HTS 102.0, MEKK2 WT-MEK5 105.0 and TMEM16A inh inactive.
`O=C(CSc1ccc2nnc(-c3ccccc3)n2n1)NCc1ccco1` gave NTR1 ag -0.8, TMEM16A act inactive, MEKK2mut PB1 HTS 4.0, MEKK3 PB1 HTS 102.0, MEKK2 WT-MEK5 100.0, TMEM16A inh 100*, TMEM16A reconf inactive, TMEM16A Ca cntr inactive, YFP-HEK293 quench -0.968 and ClC-1 inh -7.0.
